The campaign covered roughly 4,800 compounds. About 420 (8.8%) showed an effect of 50% or more. The full list was thinned out, with strong results kept by preference.
test system: Plasmodium falciparum; assay: Confirmatory screen in NF54 nanoGlo assay, in single point, at 2uM, 72h; type: functional, Erythrocyte; conditions: timepoint 72 hour

| SMILES | % Inhibition |
| --- | --- |
| CN(c1ccc(Cl)cn1)S(=O)(=O)c1ccc2ncccc2c1 | -22% |
| CN(C)c1nc(CN2CCC[C@H](c3n[nH]c(-c4ccccc4)n3)C2)ns1 | -1% |
| O=C(N[C@H]1CCCc2occc21)c1ccco1 | 0% |
| Cc1cc(C(=O)NCC[C@H](C)n2nc(C)cc2C)c2c(-c3ccc(F)cc3)noc2n1 | -9% |
| O=C(NCCN1CCCC1)c1ccc2nc(-c3ccc(Cl)cc3)cn2c1 | 18% |
| CN(C)/C=C/c1cc(C#N)c(C#N)cc1Br | -4% |
| O=C(NCc1ccccc1F)C1CCN(c2cncnc2N2CCCC2)CC1 | 33% |
| Cc1ccnc2nc(C(=O)N(C)c3ccc(Cl)cn3)nn12 | 16% |
| COc1cc(C)cc(C)c1S(=O)(=O)N(C)Cc1nnc[nH]1 | 4% |
| O=C(Nc1[nH]c(=O)ncc1F)c1coc(-c2ccccc2)n1 | 80% |
| COc1ccc(NC(=O)CN2N=C(C(=O)Nc3ccc(F)cc3)CCC2=O)cc1 | -7% |
| C1=CCC(c2nc(-c3cnccn3)no2)C1 | -6% |
| COc1ccc([C@@H]2c3[nH]c4ccc(OC)cc4c3CCN2C(=O)NCc2ccc(F)cc2)cc1 | 14% |
| O=c1c2ccccc2nc2cc(-c3ccc(O)cc3)c(-c3ccccc3)nn12 | 53% |
| Cc1ccc(-c2nc3c(c(=O)n2CC(=O)NC[C@H]2CCCO2)CCN(Cc2ccccc2)C3)cc1 | -9% |
| Cc1cccn(Cc2nnnn2C2CC2)c1=O | 3% |
| CCCN1CC(=O)N(c2ccc(C)cc2)[C@@H]2CS(=O)(=O)C[C@@H]21 | 4% |
| CCOC(=O)N1CCN(C(=O)C2c3ccccc3C(=O)N(C3CCCCC3)C2c2ccc(OC)cc2)CC1 (centres undefined) | -4% |
| CCC(C)(CC)[C@@](O)(C#CC[N+]1(Cc2ccccc2)CCCCC1)c1ccccc1 | 7% |
| O=C(NC1CCCCCC1)c1cn(CC2(O)CCN(Cc3ccccc3)CC2)nn1 | -4% |
| CN1CCCN(c2ccnc3ccsc23)CC1 | 2% |
| CCN1C(=O)C(=O)N(CN2CCc3ccccc3C2)C1=O | -4% |

| SMILES | % Inhibition |
| --- | --- |
| COc1ccc(Nc2nc(C(=O)Nc3ncc(C)s3)cs2)cc1OC | 17% |
| CCc1nc2c(C(=O)N3CCOc4c(C)cc(C)cc43)ccnc2[nH]1 | 72% |
| C#Cc1cc(C(F)(F)F)cc(C#N)c1N | 5% |
| Cc1nc(Cn2nnc(NC(=O)c3cccc(F)c3)c2C)no1 | 1% |
| CS(=O)(=O)N(CCCC(=O)NCc1ccc2c(c1)OCO2)c1ccc(F)cc1 | -2% |
| CCOc1ccc(-[n+]2cc(-c3ccccc3)n3c2CCC3)cc1 | 80% |
| O=C(COc1ccccc1)N1CC(n2cnnc2C2CC2)C1 | -11% |
| CC(C)CN1C(=O)CC[C@@H](C(=O)NCCCOC(C)C)[C@@H]1c1cccnc1 | -13% |
| Cc1nn(C)c(C)c1OCc1nnc(C2CCC2)n1C | -14% |
| CCOC(=O)N1CCN(c2nccn3nc(-c4ccc(OC)c(OC)c4)cc23)CC1 | -6% |
| CC[C@H](O)CN1CCC(Nc2ncnc3cc(Cl)ccc23)CC1 | 42% |
| CCc1ccc(CN2C(=O)c3c(C(=O)OC)ncn3C[C@@]2(C)C(=O)NC2CCCCCC2)cc1 | 1% |
| CC(C)(CC(=O)Nc1ccc2oc(C3CC3)nc2c1)C(=O)O | -2% |
| C[C@H](N)c1ccc(Nc2ncc3cc(-c4ccncc4)ccc3n2)cc1 | 93% |
| CC(C)[C@H](Nc1ccc2nccnc2n1)c1nnc2n1CCC2 | -8% |
| O=S(=O)(NC1CCCCC1)c1ccc(Cl)c(S(=O)(=O)NC2CCCCC2)c1 | 0% |
| Brc1cncnc1NC1CC1 | 2% |
| CN(C)c1nc(N)cc(-c2cccc3cccnc23)n1 | 44% |
| Cc1cc(=O)[nH]c(N2CCCCCC2)n1 | -2% |
| CC[N+](C)(CC)CCOc1cc(C)c2ccccc2n1 | 53% |
| CCc1ccc(NC(=O)[C@H]2CCCN(c3nc4cccnc4n(Cc4ccccc4)c3=O)C2)cc1 | -6% |
| COc1cccc(C2=NS(=O)(=O)N(C)C(C(=O)N3CCC(C(N)=O)CC3)=C2)c1 | 20% |

| SMILES | % Inhibition |
| --- | --- |
| FC(F)(F)c1cnc(N2CCOC3(CCOCC3)CC2)s1 | -2% |
| CN(Cc1ccc(F)cc1Cl)[C@H]1CCc2nnc(C3CCOCC3)n2CC1 | -13% |
| O=C(Cc1cccs1)NC1CCN(c2nnc3ccc(Cl)cn23)CC1 | -12% |
| CC(NCC(O)Cn1c(-c2ccccc2)c(-c2ccccc2)c2ccc3ccccc3c21)c1ccccc1 (centres undefined) | 88% |
| COc1ccc2nc(O)c(C(=O)Nc3ccc4c(c3F)CCNC4)cc2c1 | 99% |
| CN(Cc1ccccc1)c1nc2ncn(CC(=O)NC3CCCCC3)c(=O)c2s1 | -17% |
| O=C(N[C@@H](N1CCCCC1)C(Cl)(Cl)Cl)c1cccnc1 | 2% |
| O=c1cc(N2CCN(C3CCCC3)CC2)cnn1Cc1ccccc1 | -13% |
| CCC(CC)c1ccc([C@H]2N(C(=O)c3ccc(C)cc3)CCN2S(=O)(=O)c2ccccc2)cc1 | -2% |
| CCc1nnc2ccc(S(=O)(=O)Nc3cc(F)cc(F)c3)cn12 | -5% |
| COC[C@@H]1CCCN1c1ccc2c(c1)CNCC(=O)N1CC[C@@H](CC(=O)NCCN3CCOCC3)[C@@H](/C=C/CO2)C1 | -13% |
| COCCN(c1ccncc1)S(C)(=O)=O | 6% |
| CC[n+]1c(C)n(C2CCCCC2)c2ccc(C(=O)OC)cc21 | 0% |
| Nc1cc(C(F)(F)F)c(Br)cc1Br | -16% |
| COc1ccc(C2CC(c3ccccc3)N(C(C)=O)c3ncnn32)cc1 (centres undefined) | -9% |
| Cn1ccnc1C1CC(NC(=O)c2cc3c(s2)CCC3)CCO1 (centres undefined) | 0% |
| COc1ccc(C(=O)N2CC[C@H](c3nc(C4CCOCC4)no3)C2)cc1OC | 2% |
| Cc1cccc(CN2CCC[C@H](C(=O)c3ccc4c5c(cccc35)CC4)C2)n1 | 63% |
| O=C(Nc1ccccc1)c1cccc(CN2CCN3CCOC[C@@H]3C2)c1 | -5% |
| O=C(NC[C@H](O)c1ccc(Cl)s1)c1ccsc1 | 1% |

Reference: ChEMBL document CHEMBL4888484, “Replenishing the malaria drug discovery pipeline: Screening and hit evaluation of the MMV Hit Generation Library 1 (HGL1) against asexual blood stage Plasmodium falciparum ,using a nano luciferase reporter read-out” (2022)
